Experimental data from PubChem BioAssay (NCI).
The panel holds about 83,000 compounds, 20% with a hit somewhere; the sample as a whole holds those more often.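 Single-dose data. Exposure time 48 hours. Values below 10 considered active.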 Active and inactive are the calls of the source.

Tested on: MDA-MB-468 breast
Experiment: NCI-60 one-dose screen, 48 h (100 = growth as untreated, 0 = no growth, -100 = all killed)
Details: 10 µM unless noted

Compound	growth
COC(=O)c1ccc(NC(=S)N2CCc3ccc([N+](=O)[O-])cc3C2)cc1O	94.2% (inactive)
CCOC(=O)c1cc2c(n1C)-c1nc(NC(C)=O)sc1CCC2	79.8% (inactive)
O=C(Nc1nc2ccc(OC(F)(F)F)cc2s1)c1ccc(F)cc1	21.1% (inactive)
COc1ccc(-c2nn(-c3cccc(Cl)c3)cc2-c2nc(N)[nH]c(=O)c2C#N)cc1	73.9% (inactive)
O=C(OCc1nc2nc(Cl)nc(N3CCOCC3)c2[nH]1)n1ccnc1	-26.9% (active)
COc1ccc(-c2nc(SCC(C)C)nc(Nc3ccc(C(=O)O)cc3)c2C#N)cc1	91.3% (inactive)
Cc1ccccc1NC(=O)Cc1csc2[n+]1C(=O)/C(=C/c1ccc([N+](=O)[O-])cc1)S2	116% (inactive)
COc1ccccc1CNC(=O)C1c2ccccc2C(=O)N(CC(C)C)C1c1cccs1 (centres undefined)	65.7% (inactive)
COc1cc(-c2cc(-c3ccc(C)cc3)nc3nc(N)[nH]c(=O)c23)ccc1Oc1ccnc2cc(Cl)ccc12	52.3% (inactive)
O=C(NCCNc1nccc(-c2c(-c3cccc(F)c3)nc3sccn23)n1)c1ccc(Cl)cc1	67.8% (inactive)
COc1ccc(CCOc2cc3c(cc2OC)CCN(C(=O)NCc2cocn2)C3c2ccc(C)cc2C)cc1 (centres undefined)	3.86% (active)
COc1ccc(CCNC2=CC(=O)CCC2)cc1OC	109% (inactive)
NS(=O)(=O)c1ccc(Nc2nc(N/N=C/CCc3ccccc3)nc(Nc3ccccc3)n2)cc1	88.6% (inactive)
CC(C)(C)n1cc(-c2ccnc(NCCNS(=O)(=O)c3ccccc3)c2)c(-c2cccc(O)c2)n1	11.1% (inactive)
